Source: PubChem (National Center for Advancing Translational Sciences (NCATS))
Abeta yeast res – restores growth of yeast expressing A-beta42 peptide; Potency, µM (series often up to 46.1 µM), hits mostly activators; AID 1347071; yeast expressing A-beta42, growth rescue, OD600, 48 h; response scale: 0% DMSO, 100% iron-clioquinol control; 410,000 compounds, 0.063% hits; note: nearly all actives have a fitted effect of over 55% in size
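Yeast A-beta toxicity model in growth medium with pinned compounds, 48 h at 30 C; growth read as absorbance at 600 nm. Normalized to FeCl3/clioquinol equimolar mix (positive) and DMSO (negative).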
ClpP mod – qHTS Assay for Activators of ClpP; purified B. subtilis ClpP, FRET peptide cleavage, 20 min; Potency, µM (titrated, usually from 57.5 µM); 340,000 compounds, 1.9% hits; AID 651965, 2013; active = well fitted falling curve with a large enough effect; inconclusive = small, poorly fitted or top-dose-only effect; inactive = no such curve, though single readings can be large or run the other way; note: the source files actives as falling curves though it sought activators and does not explain the sign; nearly all actives have a fitted effect of over 65% in size
Target sequence (P80244 whole entry, looked up): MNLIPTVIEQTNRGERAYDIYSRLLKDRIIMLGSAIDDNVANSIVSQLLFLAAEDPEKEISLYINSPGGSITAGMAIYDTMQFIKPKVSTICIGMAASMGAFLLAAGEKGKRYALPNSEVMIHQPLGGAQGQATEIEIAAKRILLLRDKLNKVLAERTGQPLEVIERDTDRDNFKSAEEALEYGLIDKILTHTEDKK
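Buffer: 100 mM Tris/HCl pH8, 100 mM KCl, 0.05% low protease BSA, 2.5% glycerol, 0.01% Tween-20. ClpP 10 microg/mL final; 20 min RT; delta FRET normalized to ADEP and DMSO controls.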
aSyn yeast inh – inhibitors of alpha-synuclein toxicity in yeast. Potency, µM (titrated, usually from 46.1 µM), most hits filed as activators. 370,000 compounds, 0.14% hits. Yeast expressing alpha-synuclein, growth rescue, BacTiter-Glo, 24 h. AID 652106; note: nearly all actives have a fitted effect of over 65% in size
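Galactose-induced alpha-syn yeast (OD600=0.02, raffinose-pregrown) + pinned cpd, 24 hr, 30 deg C; growth by BacTiter-Glo luminescence. Growth restoration scores as activation.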
FUS suppressor – FUS proteinopathy suppression in yeast; Potency, µM (series often up to 76.6 µM), usual class: activators; 390,000 compounds, 0.24% hits; AID 1347120; S. cerevisiae FUS-expressing, growth rescue, OD600, 24 h; note: nearly all actives have a fitted effect of over 55% in size
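Galactose (2%) drives FUS expression in yeast precultured in raffinose; seeding density OD 0.005. Test compounds incubated 24hr at 30C and 99% humidity before absorbance at 600 nm was measured.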
MmCpn inh – inhibitors of Methanococcus maripaludis chaperonin TRiC (MmCpn) | purified Mm-Cpn ATPase, ADP Transcreener TR-FRET | Potency, µM (series often up to 76.9 µM), actives largely listed as inhibitors | 330,000 compounds, 0.031% hits | AID 504842; note: nearly all actives have a fitted effect of over 80% in size
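Measured: ADP formation by purified Mm-CPN. Conditions: 25 nM protein, 10 uM ATP, Tris pH 7.4 with Mg2+, K+ and DTT, 37°C for 30 min. Detection: Transcreener HTRF after 30 min at room temperature.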
TDP-43 yeast inh – inhibitors of TDP-43 toxicity in yeast | TDP-43 expressing yeast growth rescue, BacTiter-Glo, 24 h | Potency, µM (titrated, usually from 46.1 µM), hits mostly activators | 410,000 compounds, 1.8% hits; note: nearly all actives have a fitted effect of over 50% in size
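In this qHTS, compounds that restore growth of yeast expressing TDP-43 appear as activators. Cells (OD600=0.02, galactose medium, raffinose-pregrown) are incubated with compound 24 hr at 30 deg C and growth is quantified by BacTiter-Glo.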
Numbers stand for hits; - = inactive; ? = inconclusive; . = not tested or not shown; ! = not active in a repeat. A selection: hits, their analogues and other compounds. The true share with any hit is near 3.6%. Unless noted, calls come from the whole dose curve; as a rule, active = well fitted curve in the direction sought with a large enough effect; inconclusive = small, poorly fitted or top-dose-only effect, or another doubt; inactive = no such curve, though single readings can be large; an effect the other way counts as inactive or inconclusive.

SMILES	Abeta yeast res	ClpP mod	aSyn yeast inh	FUS suppressor	MmCpn inh	TDP-43 yeast inh
O=C(NNc1nc2ccccc2s1)c1ccc(F)cc1	-	-	-	.	-	?
CC(C)N(CCn1cnc2c([nH]c3ccccc32)c1=O)C(C)C	-	-	-	-	-	-
Cc1cc(C)c(NC(=O)c2sc3nc4c(cc3c2N)C(=O)CC(C)(C)C4)c(C)c1	-	-	-	?	-	20µM
O=C(Nc1nc(-c2ccc(Cl)cc2)cs1)C1=COCCO1	-	-	-	-	-	?
CCCCC(=O)NC(=S)NNC(=O)c1ccc(OC)cc1	?	.	6.31µM	-	-	?
CCCSc1nnc2n(-c3cccc(C)c3)c(=O)c3c4c(sc3n12)CCCC4	-	-	-	-	.	-
CCc1nc(N)c(C#N)c(-c2cccnc2)c1C	-	-	-	-	-	-
CCCCNC(=O)C1(C)CCCCN1C(=O)c1ccc2c(c1)C(C)(C)CCC2(C)C (centres undefined)	-	-	-	-	.	20µM
c1ccc2c(c1)ccn2-n1ccc2ccccc21	.	-	?	.	.	.
COP(=O)(CC(=O)O)C(CC(C)C)NC(=O)OCc1ccccc1 (centres undefined)	.	.	.	-	.	.
CCOc1ccc(CCNC(=O)c2cnc3c(-c4ccc(F)cc4)c(C)nn3c2C)cc1OCC	-	-	.	-	.	-
c1ccc(-n2nnnc2Oc2ccc(-c3nnco3)cc2)cc1	-	-	-	-	-	-
O=C(Nc1c(C(=O)c2ccc(Cl)cc2)oc2ccccc12)c1cc(=O)c2ccccc2o1	-	-	.	-	.	-
Cc1ccc(C2CCN(C(=S)Nc3cccc(C)c3)C2)cc1 (centres undefined)	13µM	-	-	?	-	22µM
Cn1c2cc([N+](=O)[O-])sc2c2cnn(Cc3ccccc3F)c(=O)c21	.	.	.	.	-	.
CNC(=O)C1CCC(Cn2c(=O)c3sccc3n(CC(=O)NCc3ccc(F)cc3)c2=O)CC1 (centres undefined)	-	-	.	-	.	-
Cc1oc(-c2ccccc2)nc1C(=O)N1CCN(c2ccc(F)cc2)CC1	-	-	-	-	-	11µM
Cc1ccc(S(=O)(=O)NCCCCCC(=O)Nc2ccccc2)cc1	-	28µM	-	-	-	-
COc1cccc(N2CC(NC(=O)c3ccc4c(c3)OCO4)CC2=O)c1 (centres undefined)	-	-	.	-	.	-
CC(=O)Nc1ccc(C2Nc3ccccc3C(=O)N2C2CCCCC2)cc1 (centres undefined)	-	28µM	.	-	-	-
CC(=O)NNC(=S)NC(=O)C(c1ccccc1)c1ccccc1	?	-	-	-	-	25.1µM
CCCCNS(=O)(=O)/C=C/c1ccc(OC)cc1CNC(=O)OC(C)(C)C	.	.	.	-	.	.
Cn1nc(-c2ccc(OCC(=O)Nc3ccccc3)cc2)c2ccccc2c1=O	-	-	.	-	-	16µM
Cc1c(C(=O)NCc2ccc(Cl)cc2)sc2nc3n(c(=O)c12)CCCCC3	-	-	.	-	.	?
CCOc1cccc(-c2nn(-c3ccccc3)cc2/C=C(/C#N)C(=O)NCCCn2ccnc2)c1	-	25.1µM	-	-	-	-
SMILES	Abeta yeast res	ClpP mod	aSyn yeast inh	FUS suppressor	MmCpn inh	TDP-43 yeast inh
COc1ccc2c(c1OC)C(=O)N1N=C(c3ccc(Br)cc3)CC21 (centres undefined)	-	-	-	-	-	20µM
COc1cccc(NC(=O)c2ccco2)c1	-	-	-	-	-	-
COc1ccccc1-c1nc(-c2ccncc2)no1	-	-	.	-	-	11µM
COc1ccc(Cn2c(SCc3ccc(C(=O)NCc4ccc(C)cc4)cc3)nc3cccnc32)cc1	-	32µM	.	-	.	-
COc1ccc(OC)c(-c2cc(C(=O)Nc3c(C)nn(Cc4ccc(Cl)cc4)c3C)no2)c1	-	35µM	-	?	-	-
Oc1ccc(CN2CCCCC2)nc1-c1ccccc1	-	35.5µM	-	-	-	-
Cc1c(O)ccc2c3c(c(=O)oc12)CCCC3	-	25µM	-	-	-	-
COc1ccc(S(=O)(=O)c2cc3cc(OC)ccc3oc2=O)cc1	-	-	.	-	.	-
CC(=O)c1cc(C(=O)NC2CCCc3c2cnn3-c2cc(C)cc(C)c2)[nH]n1 (centres undefined)	-	32µM	-	-	-	-
C[C@]1(C(=O)NCCCNc2ncc(C(F)(F)F)cc2Cl)C=C[C@@H](Cc2ccccc2)N1C(=O)c1ccccc1	-	-	?	25µM	-	?
Cc1cc(C)c2c(n1)nn1c(C)c(CCC(=O)NCc3ccccc3Cl)c(C)nc21	-	-	.	-	.	-
Cc1cc(NS(=O)(=O)c2ccc(NC(=O)c3ccccc3F)cc2)no1	-	-	-	-	-	-
CC(Oc1ccc(F)cc1)c1ccnc2nc(/N=C/N(C)C)nn12 (centres undefined)	-	.	-	-	-	-
CC(C)Cc1nnc(NC(=O)c2ccc3c(c2)OCCO3)s1	-	-	-	-	-	20µM
COc1ccc(OCC(=O)O/N=C(\N)c2ccc(OC)c(OC)c2)cc1	-	-	-	-	-	-
Cc1ccc(N(C)C(=O)CN2C(=O)CCc3cc(S(=O)(=O)N4CCOCC4)ccc32)cc1	-	-	.	-	.	-
CCCCN(C)CCNC(=O)c1cc2c(-c3cccc(OC)c3)nn(C)c2s1	-	.	-	-	-	-
Cc1cc(C)cc(N2C(=O)CC(Sc3ccccc3C(=O)O)C2=O)c1 (centres undefined)	-	-	-	-	-	22µM
COc1cc(CN2C(=O)C(C)ON=C2c2ncccc2C)cc(OC)c1 (centres undefined)	-	-	-	-	.	-
Cc1cc(/C=N/NC(N)=S)c(C)n1-c1ccc(Cl)cc1	10µM	-	-	?	-	?
Cc1ccccc1-n1c(-c2csc3ccccc23)n[nH]c1=S	-	-	-	-	-	20µM
Cc1ccc(S(=O)(=O)Nc2c(C)cc([N+](=O)[O-])cc2C)cc1	-	-	-	.	.	14.1µM
Cc1cc(NCCCN)nc(-c2ccccc2O)n1	-	-	-	-	-	-
COc1ccc(-n2c(=O)c(CCC(=O)N(C)Cc3ccccc3C)nc3ccccc32)cc1	-	-	-	-	-	-
Cc1nc2ccc(NS(=O)(=O)c3ccc(C)c(C)c3)cc2s1	-	-	-	-	-	-
SMILES	Abeta yeast res	ClpP mod	aSyn yeast inh	FUS suppressor	MmCpn inh	TDP-43 yeast inh
Fc1ccc(Nc2c3c(nc4nncn24)CCC3)cc1	-	-	.	-	.	?
COc1ccccc1-c1nc(-c2ccc(Br)cc2)no1	-	?	-	-	-	-
Cc1cc(C)c2c(c1)-c1cc(C)nn1C(c1ccc3c(c1)OCO3)N2 (centres undefined)	-	32µM	-	-	-	18µM
O=C(Cn1c(-c2cccs2)cc2ccccc21)NCc1ccccc1Br	-	32µM	.	-	.	-
O=C(Nc1ccc(Cl)cc1Cl)c1cc(S(=O)(=O)N2CCc3ccccc32)ccc1F	-	-	.	-	.	-
COc1cccc(CNC(=O)CCCN2C(=O)COc3ccc(C)cc32)c1OC	.	.	.	-	.	.
